{"source": "ChEMBL document CHEMBL1961873", "about": "“Compounds: GSK PKIS; Assays: Nanosyn kinase panel” (2012)", "key": {"[1]": {"target": "RAC-alpha serine/threonine-protein kinase (Homo sapiens) (UniProt P31749)", "conditions": "at 0.1 µM"}, "[2]": {"target": "RAC-alpha serine/threonine-protein kinase (Homo sapiens) (UniProt P31749)", "conditions": "at 1 µM"}, "[3]": {"target": "RAC-beta serine/threonine-protein kinase (Homo sapiens) (UniProt P31751)", "sequence (P31751 whole entry)": "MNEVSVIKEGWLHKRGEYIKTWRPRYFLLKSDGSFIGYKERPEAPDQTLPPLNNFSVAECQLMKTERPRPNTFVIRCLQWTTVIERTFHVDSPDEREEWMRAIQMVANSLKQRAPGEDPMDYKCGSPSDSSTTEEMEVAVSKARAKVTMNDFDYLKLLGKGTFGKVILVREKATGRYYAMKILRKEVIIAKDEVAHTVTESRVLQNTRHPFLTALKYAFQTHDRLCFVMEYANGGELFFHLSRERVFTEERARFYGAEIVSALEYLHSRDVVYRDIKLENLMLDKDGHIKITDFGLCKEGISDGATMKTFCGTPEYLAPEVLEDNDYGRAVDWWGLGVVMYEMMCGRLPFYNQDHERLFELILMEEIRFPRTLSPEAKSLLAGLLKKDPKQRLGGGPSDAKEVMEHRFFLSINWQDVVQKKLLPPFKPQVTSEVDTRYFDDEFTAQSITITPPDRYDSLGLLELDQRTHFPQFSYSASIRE", "conditions": "at 0.1 µM"}, "[4]": {"target": "RAC-beta serine/threonine-protein kinase (Homo sapiens) (UniProt P31751)", "conditions": "at 1 µM"}, "[5]": {"target": "RAC-gamma serine/threonine-protein kinase (Homo sapiens) (UniProt Q9Y243)", "sequence (Q9Y243 whole entry)": "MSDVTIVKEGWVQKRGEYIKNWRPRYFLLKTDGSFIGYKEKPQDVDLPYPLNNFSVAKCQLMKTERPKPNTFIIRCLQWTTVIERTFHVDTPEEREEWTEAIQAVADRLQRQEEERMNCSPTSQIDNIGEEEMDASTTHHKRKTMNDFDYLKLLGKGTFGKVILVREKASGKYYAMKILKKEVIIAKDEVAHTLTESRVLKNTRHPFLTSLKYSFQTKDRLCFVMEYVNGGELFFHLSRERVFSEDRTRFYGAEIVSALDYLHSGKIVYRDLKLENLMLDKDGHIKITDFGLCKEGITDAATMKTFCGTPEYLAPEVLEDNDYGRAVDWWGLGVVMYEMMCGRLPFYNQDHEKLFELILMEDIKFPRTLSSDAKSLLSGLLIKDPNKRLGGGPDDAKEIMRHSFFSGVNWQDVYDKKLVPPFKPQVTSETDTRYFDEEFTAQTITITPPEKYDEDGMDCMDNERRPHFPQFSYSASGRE", "conditions": "at 0.1 µM"}, "[6]": {"target": "RAC-gamma serine/threonine-protein kinase (Homo sapiens) (UniProt Q9Y243)", "conditions": "at 1 µM"}, "[7]": {"target": "G protein-coupled receptor kinase 6 (Homo sapiens) (UniProt P43250)", "conditions": "at 0.1 µM"}, "[8]": {"target": "G protein-coupled receptor kinase 6 (Homo sapiens) (UniProt P43250)", "conditions": "at 1 µM"}, "[9]": {"target": "Rhodopsin kinase GRK7 (Homo sapiens) (UniProt Q8WTQ7)", "conditions": "at 0.1 µM"}, "[10]": {"target": "Rhodopsin kinase GRK7 (Homo sapiens) (UniProt Q8WTQ7)", "conditions": "at 1 µM"}, "[11]": {"target": "Serine/threonine-protein kinase MRCK alpha (Homo sapiens) (UniProt Q5VT25)", "sequence (Q5VT25 whole entry)": "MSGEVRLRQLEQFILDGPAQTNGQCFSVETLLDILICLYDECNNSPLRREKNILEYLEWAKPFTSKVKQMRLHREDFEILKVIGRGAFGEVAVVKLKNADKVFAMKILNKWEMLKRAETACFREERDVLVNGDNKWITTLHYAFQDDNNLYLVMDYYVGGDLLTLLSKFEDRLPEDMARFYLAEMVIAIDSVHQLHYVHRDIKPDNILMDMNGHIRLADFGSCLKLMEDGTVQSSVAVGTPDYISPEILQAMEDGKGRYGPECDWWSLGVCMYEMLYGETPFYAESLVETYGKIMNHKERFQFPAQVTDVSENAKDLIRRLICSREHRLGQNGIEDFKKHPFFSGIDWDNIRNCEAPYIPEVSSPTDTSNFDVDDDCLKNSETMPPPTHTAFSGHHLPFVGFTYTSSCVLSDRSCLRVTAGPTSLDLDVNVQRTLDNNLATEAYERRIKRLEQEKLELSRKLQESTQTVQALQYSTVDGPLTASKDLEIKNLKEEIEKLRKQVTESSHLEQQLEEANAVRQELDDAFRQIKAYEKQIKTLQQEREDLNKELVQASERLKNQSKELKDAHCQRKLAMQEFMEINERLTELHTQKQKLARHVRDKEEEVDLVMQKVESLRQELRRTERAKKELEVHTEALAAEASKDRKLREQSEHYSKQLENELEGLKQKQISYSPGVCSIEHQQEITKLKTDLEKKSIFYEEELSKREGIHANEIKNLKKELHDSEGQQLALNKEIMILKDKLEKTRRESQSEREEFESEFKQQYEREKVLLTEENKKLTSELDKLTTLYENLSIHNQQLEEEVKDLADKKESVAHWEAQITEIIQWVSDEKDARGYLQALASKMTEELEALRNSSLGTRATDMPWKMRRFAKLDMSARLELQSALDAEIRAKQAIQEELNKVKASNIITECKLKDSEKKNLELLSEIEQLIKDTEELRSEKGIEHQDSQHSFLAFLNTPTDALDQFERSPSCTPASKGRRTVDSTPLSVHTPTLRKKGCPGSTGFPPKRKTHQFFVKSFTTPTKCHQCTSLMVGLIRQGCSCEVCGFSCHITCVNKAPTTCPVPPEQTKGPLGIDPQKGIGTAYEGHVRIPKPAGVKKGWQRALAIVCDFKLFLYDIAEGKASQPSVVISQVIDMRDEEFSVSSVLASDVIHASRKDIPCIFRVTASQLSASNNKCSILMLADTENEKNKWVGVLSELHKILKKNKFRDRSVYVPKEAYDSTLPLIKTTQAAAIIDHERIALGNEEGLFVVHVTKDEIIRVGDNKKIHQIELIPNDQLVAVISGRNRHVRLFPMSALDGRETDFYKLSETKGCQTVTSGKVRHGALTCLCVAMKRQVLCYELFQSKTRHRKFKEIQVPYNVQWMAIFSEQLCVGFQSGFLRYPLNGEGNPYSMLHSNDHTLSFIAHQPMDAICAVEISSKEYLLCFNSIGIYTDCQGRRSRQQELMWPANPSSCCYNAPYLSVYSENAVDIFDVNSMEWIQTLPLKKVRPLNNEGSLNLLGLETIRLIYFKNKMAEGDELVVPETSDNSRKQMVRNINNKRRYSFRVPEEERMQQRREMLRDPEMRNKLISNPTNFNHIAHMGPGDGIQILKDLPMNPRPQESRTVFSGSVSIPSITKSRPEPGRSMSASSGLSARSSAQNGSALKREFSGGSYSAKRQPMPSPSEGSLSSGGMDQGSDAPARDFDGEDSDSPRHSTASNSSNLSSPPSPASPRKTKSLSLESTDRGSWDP", "conditions": "at 0.1 µM"}, "[12]": {"target": "Serine/threonine-protein kinase MRCK alpha (Homo sapiens) (UniProt Q5VT25)", "conditions": "at 1 µM"}, "[13]": {"target": "Serine/threonine-protein kinase MRCK beta (Homo sapiens) (UniProt Q9Y5S2)", "conditions": "at 0.1 µM"}, "[14]": {"target": "Serine/threonine-protein kinase MRCK beta (Homo sapiens) (UniProt Q9Y5S2)", "conditions": "at 1 µM"}, "[15]": {"target": "Ribosomal protein S6 kinase alpha-5 (Homo sapiens) (UniProt O75582)", "conditions": "at 0.1 µM"}, "[16]": {"target": "Ribosomal protein S6 kinase alpha-5 (Homo sapiens) (UniProt O75582)", "conditions": "at 1 µM"}, "[17]": {"target": "Ribosomal protein S6 kinase alpha-4 (Homo sapiens) (UniProt O75676)", "conditions": "at 0.1 µM"}, "[18]": {"target": "Ribosomal protein S6 kinase alpha-4 (Homo sapiens) (UniProt O75676)", "conditions": "at 1 µM"}, "[19]": {"target": "Ribosomal protein S6 kinase beta-1 (Homo sapiens) (UniProt P23443)", "conditions": "at 0.1 µM"}, "[20]": {"target": "Ribosomal protein S6 kinase beta-1 (Homo sapiens) (UniProt P23443)", "conditions": "at 1 µM"}, "[21]": {"target": "3-phosphoinositide-dependent protein kinase 1 (Homo sapiens) (UniProt O15530)", "conditions": "at 0.1 µM"}, "[22]": {"target": "cAMP-dependent protein kinase catalytic subunit alpha (Homo sapiens) (UniProt P17612)", "conditions": "at 0.1 µM"}, "[23]": {"target": "cAMP-dependent protein kinase catalytic subunit alpha (Homo sapiens) (UniProt P17612)", "conditions": "at 1 µM"}, "[24]": {"target": "Protein kinase C alpha type (Homo sapiens) (UniProt P17252)", "conditions": "at 0.1 µM"}, "[25]": {"target": "Protein kinase C alpha type (Homo sapiens) (UniProt P17252)", "conditions": "at 1 µM"}, "[26]": {"target": "Protein kinase C beta type (Homo sapiens) (UniProt P05771)", "sequence (P05771 2-671 limits assumed)": "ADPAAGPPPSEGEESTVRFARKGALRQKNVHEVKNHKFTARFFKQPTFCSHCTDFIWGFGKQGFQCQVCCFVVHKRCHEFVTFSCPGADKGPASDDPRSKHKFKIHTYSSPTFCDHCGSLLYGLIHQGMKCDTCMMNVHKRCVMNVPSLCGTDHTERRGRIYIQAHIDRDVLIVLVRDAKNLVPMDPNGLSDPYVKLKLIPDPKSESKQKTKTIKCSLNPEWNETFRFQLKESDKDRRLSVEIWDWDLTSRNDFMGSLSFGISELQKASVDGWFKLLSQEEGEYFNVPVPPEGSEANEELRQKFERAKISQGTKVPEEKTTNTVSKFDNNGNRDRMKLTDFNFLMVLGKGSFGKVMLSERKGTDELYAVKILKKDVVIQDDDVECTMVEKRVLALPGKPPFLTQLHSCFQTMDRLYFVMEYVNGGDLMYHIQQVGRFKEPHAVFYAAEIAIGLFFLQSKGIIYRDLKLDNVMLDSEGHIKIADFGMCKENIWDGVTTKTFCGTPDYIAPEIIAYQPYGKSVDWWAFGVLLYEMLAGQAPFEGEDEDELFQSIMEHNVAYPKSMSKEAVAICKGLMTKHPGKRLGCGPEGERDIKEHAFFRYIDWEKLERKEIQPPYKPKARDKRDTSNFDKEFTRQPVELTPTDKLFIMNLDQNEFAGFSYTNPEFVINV", "conditions": "at 0.1 µM"}, "[27]": {"target": "Protein kinase C beta type (Homo sapiens) (UniProt P05771)", "conditions": "at 1 µM"}, "[28]": {"target": "Protein kinase C eta type (Homo sapiens) (UniProt P24723)", "sequence (P24723 whole entry)": "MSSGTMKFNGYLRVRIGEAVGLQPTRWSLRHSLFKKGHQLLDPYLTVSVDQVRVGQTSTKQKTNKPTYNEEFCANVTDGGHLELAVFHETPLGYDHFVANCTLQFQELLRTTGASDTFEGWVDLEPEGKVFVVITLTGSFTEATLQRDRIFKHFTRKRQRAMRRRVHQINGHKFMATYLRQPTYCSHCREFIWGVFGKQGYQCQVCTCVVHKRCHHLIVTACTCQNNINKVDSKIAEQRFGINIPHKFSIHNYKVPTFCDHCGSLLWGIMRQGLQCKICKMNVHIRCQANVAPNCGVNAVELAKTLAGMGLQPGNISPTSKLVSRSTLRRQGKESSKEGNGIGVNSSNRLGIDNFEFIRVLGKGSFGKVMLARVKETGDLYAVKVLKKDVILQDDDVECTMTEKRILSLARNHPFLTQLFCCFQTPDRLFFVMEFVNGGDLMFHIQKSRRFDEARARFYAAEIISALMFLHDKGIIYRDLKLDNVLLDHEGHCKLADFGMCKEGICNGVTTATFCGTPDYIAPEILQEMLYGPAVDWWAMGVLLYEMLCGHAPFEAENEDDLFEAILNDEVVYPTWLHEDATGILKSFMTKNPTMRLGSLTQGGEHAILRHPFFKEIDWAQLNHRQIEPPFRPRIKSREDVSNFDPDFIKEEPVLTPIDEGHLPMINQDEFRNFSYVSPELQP", "conditions": "at 0.1 µM"}, "[29]": {"target": "Protein kinase C eta type (Homo sapiens) (UniProt P24723)", "conditions": "at 1 µM"}, "[30]": {"target": "Protein kinase C gamma type (Homo sapiens) (UniProt P05129)", "conditions": "at 0.1 µM"}, "[31]": {"target": "Protein kinase C gamma type (Homo sapiens) (UniProt P05129)", "conditions": "at 1 µM"}, "[32]": {"target": "Protein kinase C iota type (Homo sapiens) (UniProt P41743)", "conditions": "at 0.1 µM"}, "[33]": {"target": "Protein kinase C iota type (Homo sapiens) (UniProt P41743)", "conditions": "at 1 µM"}, "[34]": {"target": "Protein kinase C theta type (Homo sapiens) (UniProt Q04759)", "conditions": "at 0.1 µM"}, "[35]": {"target": "Protein kinase C theta type (Homo sapiens) (UniProt Q04759)", "conditions": "at 1 µM"}, "[36]": {"target": "Protein kinase C beta type (Homo sapiens) (UniProt P05771)", "conditions": "at 0.1 µM", "remark": "listed apart in the source"}, "[37]": {"target": "Protein kinase C beta type (Homo sapiens) (UniProt P05771)", "conditions": "at 1 µM", "remark": "listed apart in the source"}, "[38]": {"target": "Serine/threonine-protein kinase D1 (Homo sapiens) (UniProt Q15139)", "conditions": "at 0.1 µM"}, "[39]": {"target": "Serine/threonine-protein kinase D1 (Homo sapiens) (UniProt Q15139)", "conditions": "at 1 µM"}, "[40]": {"target": "Serine/threonine-protein kinase D2 (Homo sapiens) (UniProt Q9BZL6)", "conditions": "at 0.1 µM"}, "[41]": {"target": "Serine/threonine-protein kinase D2 (Homo sapiens) (UniProt Q9BZL6)", "conditions": "at 1 µM"}, "[42]": {"target": "Serine/threonine-protein kinase D3 (Homo sapiens) (UniProt O94806)", "conditions": "at 0.1 µM"}, "[43]": {"target": "Serine/threonine-protein kinase D3 (Homo sapiens) (UniProt O94806)", "conditions": "at 1 µM"}, "[44]": {"target": "cGMP-dependent protein kinase 1 (Homo sapiens) (UniProt Q13976)", "conditions": "at 0.1 µM"}, "[45]": {"target": "cGMP-dependent protein kinase 1 (Homo sapiens) (UniProt Q13976)", "conditions": "at 1 µM"}, "[46]": {"target": "cGMP-dependent protein kinase 2 (Homo sapiens) (UniProt Q13237)", "conditions": "at 0.1 µM"}, "[47]": {"target": "cGMP-dependent protein kinase 2 (Homo sapiens) (UniProt Q13237)", "conditions": "at 1 µM"}, "[48]": {"target": "cAMP-dependent protein kinase catalytic subunit PRKX (Homo sapiens) (UniProt P51817)", "sequence (P51817 whole entry)": "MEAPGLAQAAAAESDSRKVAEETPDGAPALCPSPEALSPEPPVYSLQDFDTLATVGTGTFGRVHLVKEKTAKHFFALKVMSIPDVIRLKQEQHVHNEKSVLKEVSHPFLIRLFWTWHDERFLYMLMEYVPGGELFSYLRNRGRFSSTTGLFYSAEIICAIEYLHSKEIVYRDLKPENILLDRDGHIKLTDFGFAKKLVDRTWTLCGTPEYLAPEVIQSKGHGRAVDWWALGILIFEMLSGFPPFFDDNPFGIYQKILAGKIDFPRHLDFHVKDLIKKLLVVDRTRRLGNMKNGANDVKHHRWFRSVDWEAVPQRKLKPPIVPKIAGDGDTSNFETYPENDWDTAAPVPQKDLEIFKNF", "conditions": "at 0.1 µM"}, "[49]": {"target": "cAMP-dependent protein kinase catalytic subunit PRKX (Homo sapiens) (UniProt P51817)", "conditions": "at 1 µM"}, "[50]": {"target": "Rho-associated protein kinase 1 (Homo sapiens) (UniProt Q13464)", "conditions": "at 0.1 µM"}, "[51]": {"target": "Rho-associated protein kinase 1 (Homo sapiens) (UniProt Q13464)", "conditions": "at 1 µM"}, "[52]": {"target": "Rho-associated protein kinase 2 (Homo sapiens) (UniProt O75116)", "conditions": "at 0.1 µM"}, "[53]": {"target": "Rho-associated protein kinase 2 (Homo sapiens) (UniProt O75116)", "conditions": "at 1 µM"}, "[54]": {"target": "Ribosomal protein S6 kinase alpha-1 (Homo sapiens) (UniProt Q15418)", "conditions": "at 0.1 µM"}, "[55]": {"target": "Ribosomal protein S6 kinase alpha-1 (Homo sapiens) (UniProt Q15418)", "conditions": "at 1 µM"}}, "data": [{"molecule": "CNC(=O)Oc1cc(C)c(/C=C/c2cncc(C(=O)NC)c2)c(C)c1", "values": [{"measurement": "inhibition", "setting": "[1]", "value": 1.66, "unit": "%"}, {"measurement": "inhibition", "setting": "[2]", "value": 1.83, "unit": "%"}, {"measurement": "inhibition", "setting": "[3]", "value": 0.76, "unit": "%"}, {"measurement": "inhibition", "setting": "[4]", "value": 1.15, "unit": "%"}, {"measurement": "inhibition", "setting": "[5]", "value": 1.57, "unit": "%"}, {"measurement": "inhibition", "setting": "[6]", "value": 1.51, "unit": "%"}, {"measurement": "inhibition", "setting": "[7]", "value": 2.38, "unit": "%"}, {"measurement": "inhibition", "setting": "[8]", "value": -2.05, "unit": "%"}, {"measurement": "inhibition", "setting": "[9]", "value": 0.83, "unit": "%"}, {"measurement": "inhibition", "setting": "[10]", "value": -7.52, "unit": "%"}, {"measurement": "inhibition", "setting": "[11]", "value": 0.96, "unit": "%"}, {"measurement": "inhibition", "setting": "[12]", "value": 1.01, "unit": "%"}, {"measurement": "inhibition", "setting": "[13]", "value": 0.52, "unit": "%"}, {"measurement": "inhibition", "setting": "[14]", "value": 2.49, "unit": "%"}, {"measurement": "inhibition", "setting": "[15]", "value": -0.65, "unit": "%"}, {"measurement": "inhibition", "setting": "[16]", "value": 2.76, "unit": "%"}, {"measurement": "inhibition", "setting": "[17]", "value": 0.7, "unit": "%"}, {"measurement": "inhibition", "setting": "[18]", "value": 5.41, "unit": "%"}, {"measurement": "inhibition", "setting": "[19]", "value": 2.74, "unit": "%"}, {"measurement": "inhibition", "setting": "[20]", "value": 2.7, "unit": "%"}, {"measurement": "inhibition", "setting": "[21]", "value": 3.92, "unit": "%"}, {"measurement": "inhibition", "setting": "[22]", "value": 1.8, "unit": "%"}, {"measurement": "inhibition", "setting": "[23]", "value": 1.69, "unit": "%"}, {"measurement": "inhibition", "setting": "[24]", "value": 0.7, "unit": "%"}, {"measurement": "inhibition", "setting": "[25]", "value": 2.8, "unit": "%"}, {"measurement": "inhibition", "setting": "[26]", "value": -0.06, "unit": "%"}, {"measurement": "inhibition", "setting": "[27]", "value": 0.33, "unit": "%"}, {"measurement": "inhibition", "setting": "[28]", "value": 0.72, "unit": "%"}, {"measurement": "inhibition", "setting": "[29]", "value": 3.06, "unit": "%"}, {"measurement": "inhibition", "setting": "[30]", "value": 2.88, "unit": "%"}, {"measurement": "inhibition", "setting": "[31]", "value": 5.84, "unit": "%"}, {"measurement": "inhibition", "setting": "[32]", "value": 1.28, "unit": "%"}, {"measurement": "inhibition", "setting": "[33]", "value": 3.8, "unit": "%"}, {"measurement": "inhibition", "setting": "[34]", "value": 0.64, "unit": "%"}, {"measurement": "inhibition", "setting": "[35]", "value": -0.84, "unit": "%"}, {"measurement": "inhibition", "setting": "[36]", "value": 1.05, "unit": "%"}, {"measurement": "inhibition", "setting": "[37]", "value": 0.33, "unit": "%"}, {"measurement": "inhibition", "setting": "[38]", "value": 1.91, "unit": "%"}, {"measurement": "inhibition", "setting": "[39]", "value": 4.8, "unit": "%"}, {"measurement": "inhibition", "setting": "[40]", "value": 3, "unit": "%"}, {"measurement": "inhibition", "setting": "[41]", "value": 4.22, "unit": "%"}, {"measurement": "inhibition", "setting": "[42]", "value": 2.02, "unit": "%"}, {"measurement": "inhibition", "setting": "[43]", "value": 3.35, "unit": "%"}, {"measurement": "inhibition", "setting": "[44]", "value": 3.13, "unit": "%"}, {"measurement": "inhibition", "setting": "[45]", "value": 4.05, "unit": "%"}, {"measurement": "inhibition", "setting": "[46]", "value": 3.07, "unit": "%"}, {"measurement": "inhibition", "setting": "[47]", "value": 5.39, "unit": "%"}, {"measurement": "inhibition", "setting": "[48]", "value": 1.78, "unit": "%"}, {"measurement": "inhibition", "setting": "[49]", "value": 0.62, "unit": "%"}, {"measurement": "inhibition", "setting": "[50]", "value": 0.86, "unit": "%"}, {"measurement": "inhibition", "setting": "[51]", "value": 4.25, "unit": "%"}, {"measurement": "inhibition", "setting": "[52]", "value": 1.43, "unit": "%"}, {"measurement": "inhibition", "setting": "[53]", "value": 3.24, "unit": "%"}, {"measurement": "inhibition", "setting": "[54]", "value": 2.03, "unit": "%"}, {"measurement": "inhibition", "setting": "[55]", "value": 4.8, "unit": "%"}]}]}
